This is part of a sample that, as a whole, favours compounds with a hit. Of some 79,000 tested, about 15% had one in any assay. Unmarked numbers belong to inactive results. Active and inactive are the calls of the source. Cut-off read from the data, not from the text of the source: active = growth inhibition above about 70%; inactive = the rest.
Tests used:
[1] = NCI Yeast Anticancer Drug Screen. Data for the rad50 strain (AID 155);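 note: 0% = growth of vehicle-only cultures of the same strain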; conditions: S. cerevisiae rad50 strain growth inhibition; at 50.0 µM; stronger effect = higher value
Summary of the method: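 Compounds were tested on a yeast strain with an engineered DNA damage repair alteration; the reported value is growth inhibition normalised to vehicle treatment.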

[2] = NCI Yeast Anticancer Drug Screen. Data for the mec2-1 strain (AID 157); conditions: S. cerevisiae mec2-1 strain, at 50.0 µM, stronger effect = higher value
Summary of the method: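 Cells of the genetically defined mec2-1 yeast strain are incubated with test compound. Inhibition of growth is calculated against vehicle-treated controls.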

[3] = NCI Yeast Anticancer Drug Screen. Data for the sgs1 mgt1 strain (AID 161);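 note: 0% = growth of cultures given vehicle only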; conditions: S. cerevisiae sgs1 mgt1 strain, at 50.0 µM, stronger effect = higher value
Summary of the method: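 Test agents were incubated with a DNA-repair-mutant yeast strain. Growth was then read and compared against vehicle-treated controls.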

[4] = NCI Yeast Anticancer Drug Screen. Data for the cln2 rad14 strain (AID 165);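 note: 0% = growth equal to vehicle treated cultures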; conditions: S. cerevisiae cln2 rad14 strain, at 50.0 µM, stronger effect = higher value
Summary of the method: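 The screen exposed genetically defined yeast (cln2 rad14) to test compounds and scored growth inhibition relative to vehicle-treated controls.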

[5] = NCI Yeast Anticancer Drug Screen. Data for the bub3 strain (AID 167); conditions: S. cerevisiae bub3 mutant strain, at 50.0 µM, stronger effect = higher value
Summary of the method: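 Growth of a checkpoint-deficient yeast mutant is measured after compound exposure. Values represent inhibition relative to vehicle.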

[6] = NCI Yeast Anticancer Drug Screen. Data for the mlh1 rad18 strain (AID 175); conditions: S. cerevisiae mlh1 rad18 strain growth inhibition; at 50.0 µM; stronger effect = higher value
Summary of the method: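 Compound-treated yeast growth, normalised to vehicle controls. Strain bears defined DNA repair mutations.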

| Compound | growth inhibition [1] | growth inhibition [2] | growth inhibition [3] | growth inhibition [4] | growth inhibition [5] | growth inhibition [6] |
| --- | --- | --- | --- | --- | --- | --- |
| O=C1OC(/C=C/c2ccccc2)=NC/1=C\c1ccccc1Cl | 29.8% | 15.4% | 35% | 21.6% | 17.4% | 20.4% |
| O=S(=O)(C(=C(c1ccccc1)c1ccccc1)c1ccccc1)c1ccccc1 | 42.1% | 99.5% (active) | 19.9% | 17.8% | 6.35% | 68% |
| Nc1ccc(N=Nc2ccc(N)cc2)cc1 | 12.7% | 6.5% | -13.7% | -8.9% | 11.2% | 2.5% |
| CC1COC(C(=O)O)(c2ccccc2)O1 (configuration not stated) | -1.05% | -3.55% | -2.1% | -17.6% | -0.35% | 6.7% |
| CCOC(=O)/C(C#N)=C(\C)c1ccc(O)c(OC)c1 | 11.4% | 8.95% | -3.45% | 24.1% | -8.1% | 14.8% |
| c1ccc2c(C3CO3)c3ccc4ccccc4c3cc2c1 (configuration not stated) | 99% (active) | 99.5% (active) | 99.5% (active) | 98.8% (active) | 99.2% (active) | 99.2% (active) |
| CO/C(=N\N=C\c1cccc(Cl)c1)c1ccncc1 | 6.35% | -9.6% | -13.8% | -24.4% | -18.1% | -11.1% |
| S=C(SC1C=CCC1)N1CCOCC1 (configuration not stated) | 15.7% | -2.8% | 13.5% | -41.8% | 10.1% | -13.6% |
| CC(=Nc1cccc2ccccc12)c1c(O)cc(C)oc1=O | 20.4% | 12.2% | 15.2% | 20.9% | 16.1% | 14.1% |
| CCN(CC)C(=O)CS(=O)(=O)c1ccc(N)cc1 | 3.55% | -8.5% | 2% | 23.9% | 7.35% | 14.7% |
| CCC(=O)Oc1ccc(C(C)(C)CC(C)(C)C)cc1 | 32.2% | -8.85% | 34% | -7.05% | 6.05% | 51.7% |
| CC(=O)OCC1OC(OCCCc2ccccc2)C(OC(C)=O)C(OC(C)=O)C1OC(C)=O (configuration not stated) | 21% | 5.5% | 6.45% | -47.9% | -65.9% | 24.9% |
| CC(Sc1nc2ccccc2c(=O)[nH]1)c1ccccc1 (configuration not stated) | 3.1% | -1.85% | 3.3% | -21.8% | 7.3% | -6.7% |
| COc1ccc(C(C)=O)c(C)c1OC | 22.6% | 3.65% | 19.6% | 10.4% | -22.2% | 15.2% |
| O=C(O)COc1ccc2ccccc2c1 (tested in a mixture with another compound) | -36% | -19.9% | -26.3% | -37.7% | -0.1% | -5.65% |
| CN(C)C(=S)Oc1ccc([N+](=O)[O-])cc1Cl | 17.9% | 6.95% | 4.95% | 19.4% | -3.3% | 29.3% |
| CNC1C(=O)C(C)C(O)(C(CC(C)C(O)/C=C/C=C/CNC(=O)C(C)(C)C(O)\C(C)=C/C=C\C=C\Cc2cnc(C)o2)OC)C12C(=O)OC2COC (configuration not stated) (tested in a mixture with another compound) | 2.6% | -22.1% | -7.75% | 2.95% | 12.9% | 6.35% |
| COc1ccccc1NC(=O)N(Cc1ccccc1)C(C)(C)C | 12.2% | 9.35% | 30.4% | -10.2% | 19.3% | 33.2% |
| CCSc1nc(Cl)nc2c1cnn2C | 7.95% | -2.15% | 8.05% | 4.1% | 24.9% | 5.4% |

| Compound | growth inhibition [1] | growth inhibition [2] | growth inhibition [3] | growth inhibition [4] | growth inhibition [5] | growth inhibition [6] |
| --- | --- | --- | --- | --- | --- | --- |
| Cc1onc(-c2c(Cl)cccc2Cl)c1C(=O)SC1=NC(C)N2C(SC(=O)c3c(-c4c(Cl)cccc4Cl)noc3C)=NC(C)N12 (configuration not stated) | 26.6% | 7.4% | 11.3% | 11.7% | 18.6% | 16.6% |
| O=C1CCCC2C(O)CCC[C@H]12 (some centres not stated) | -9% | -2.9% | -21.8% | 1% | -7.7% | -1.9% |
| CC(C)C(NC(=O)C1CSC(C)(C)N1C=O)C(=O)O (configuration not stated) | -1.6% | -0.1% | -3.3% | -8.35% | 6.55% | 2.25% |
| CCOC(=O)NCC(C)(C)C | -2.4% | 10.9% | 6.5% | -0.65% | -7.9% | 35.4% |
| OCC(O)C(O)C(O)CN=Cc1ccccc1O (configuration not stated) | -7.45% | -2.25% | 10.4% | -7.8% | -1.15% | 12.3% |
| Nc1cn(Cc2ccccc2)c(=O)n(Cc2ccccc2)c1=O | -1.85% | -7.85% | -9.5% | -57.5% | 8.95% | -23.6% |
| COc1cc(CN2CCN(CCO)CC2)c(O)c(CN2CCN(CCO)CC2)c1 | -2% | 1.55% | -23.4% | -6.9% | -5.45% | 6.9% |
| CCCCCCCCCCCCCCCCSc1ccc(S(=O)(=O)N(C)C)cc1N | -16.3% | -36.8% | 3.15% | 10% | 0.75% | 11.9% |
| O=C/C=C/N=c1ccn(O)cc1 | 8.65% | 3.45% | 3.05% | -2.1% | 4.25% | 2.1% |
| CCOC(=O)c1c(C)c2c(n1C)CC/C(=C\N1CCN(c3ccccc3)CC1)C2=O | 0.6% | -1.55% | -19.5% | -14.8% | 2.25% | 18.3% |
| O=C1O[C@H]2C3C4CCC(C4[C@@H]2I)[C@H]13 (some centres not stated) | -13.7% | -13.8% | -9.1% | 19.9% | 14.1% | 16.6% |
| COC(=O)c1cc(C(=O)OC)c(CC(=O)C(=O)Nc2c(C(C)C)cccc2C(C)C)nc1CC(=O)C(=O)Nc1c(C(C)C)cccc1C(C)C | -18.8% | -22.9% | -11.7% | 1.75% | -13.1% | -6.85% |
| C=C[C+](CCCC)C(=O)[O-] | -20.2% | -24.1% | -11.1% | -19.8% | -12.8% | -34.9% |
| CC(=O)CC(=O)Nc1cc(C(F)(F)F)ccc1Cl | 15.4% | -25.6% | -19.1% | -0.3% | -6.25% | 3.05% |
| CCOC(=O)c1ccc(N(C=O)CCC(OCC)OCC)cc1 | -2.25% | -5.75% | 4.35% | -49.4% | 17.9% | -0.3% |
| O=C(CCc1nnc2s/c(=C\c3ccccc3Cl)c(=O)n12)Nc1cc(Cl)ccc1Cl | 2.9% | -14.7% | -36.8% | -21.8% | -4.8% | -15.1% |
| Cc1nn(C)c2ncnc(N)c12 | 10.8% | 0.55% | 17% | -7.8% | -8.85% | 7.7% |
| NC(=O)N/N=C/c1ccccc1N | 5.85% | -6.75% | 0.95% | -22.1% | -8.65% | -2.7% |

Source: PubChem BioAssay (NCI)
